TrxR1 substrate = substrates of rat thioredoxin reductase 1; purified TrxR1 substrate turnover, NADPH consumption readout; AID 588456; Potency, µM (series often up to 114 µM), for the others: at the highest dose activity change, negative = substrate turnover; O89049; 390,000 tested, 0.01% active; note: nearly all actives have a fitted effect of over 50% in size
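Rat TrxR1, dispensed at 90 nM, was prereduced with 400 uM NADPH (final) for 5 min at ~22 deg C, then incubated with compound 15 min before 400 uM selenite. A first-read NADPH fluorescence drop versus no-compound background flagged substrates.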
Sfp inh = inhibitors of Bacillus subtilis Sfp phosphopantetheinyl transferase | 310,000 tested, 3.5% active | Biochemical Sfp PPTase activity, qHTS | Q9F4F7 | AID 1490 | Potency, µM, without a hit: largest response in the series, negative = inhibition, hits mostly inhibitors;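 note: the enzyme is Sfp with the accession as filed and its product quenches rhodamine fluorescence; 0% = enzyme reaction without inhibitor and -100% = no enzyme wells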
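Sfp 15 nM + cpd, 15 min RT; start w/ rhodamine-CoA 5 uM, BHQ-2-YbbR 12.5 uM (final); 50 mM Hepes pH 7.6, 10 mM MgCl2, 0.01% NP-40, 0.01% BSA; read 525/598 nm at 0 and 30 min.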
GLS inh = inhibitors of human glutaminase (GLS). O94925. GLS enzymatic activity, qHTS titration. Potency, µM (top dose mostly 45.5 µM), inactives show at the highest dose activity change, negative = inhibition, usual class: inhibitors. 410,000 tested, 0.21% active
Target sequence (O94925 whole entry, looked up): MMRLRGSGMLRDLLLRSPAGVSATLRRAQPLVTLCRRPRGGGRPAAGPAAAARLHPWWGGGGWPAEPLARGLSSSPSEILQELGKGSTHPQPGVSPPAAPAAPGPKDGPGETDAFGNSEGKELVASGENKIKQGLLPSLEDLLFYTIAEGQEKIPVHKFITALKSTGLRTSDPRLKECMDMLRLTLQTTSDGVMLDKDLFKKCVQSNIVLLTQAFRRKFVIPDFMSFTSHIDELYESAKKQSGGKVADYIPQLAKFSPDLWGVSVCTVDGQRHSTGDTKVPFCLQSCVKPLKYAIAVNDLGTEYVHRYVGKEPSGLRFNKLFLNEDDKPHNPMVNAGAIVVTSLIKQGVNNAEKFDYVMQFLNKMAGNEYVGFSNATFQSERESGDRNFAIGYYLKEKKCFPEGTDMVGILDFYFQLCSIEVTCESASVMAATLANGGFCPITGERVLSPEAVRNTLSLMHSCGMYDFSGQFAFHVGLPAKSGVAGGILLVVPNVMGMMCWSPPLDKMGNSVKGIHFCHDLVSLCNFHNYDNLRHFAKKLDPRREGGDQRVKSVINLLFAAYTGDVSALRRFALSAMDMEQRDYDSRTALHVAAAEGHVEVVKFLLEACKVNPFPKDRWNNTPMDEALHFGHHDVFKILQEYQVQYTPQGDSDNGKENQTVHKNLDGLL
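hKGA; 45 mM KH2PO4 pH 8.2 + 0.02% Tween-20; cpd via pin tool; 1 mM Gln soln; GluOx/HRP/Amplex Red; RT 30 min; fluor. t0 & final.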
VDR inh = vitamin D3 receptor (human) inhibition; AID 504847; VDR-SRC2-3 peptide fluorescence polarization, 2 h; 400,000 tested, 0.93% active; Potency, µM, for inactives: max response, negative = inhibition, usual class: inhibitors
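VDR–SRC2-3 interaction, FP format. Cmpds 23 nl via pintool, brief spin, 2 h ambient incubation.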
TrxR1 inh = blocks rat thioredoxin reductase 1; O89049; recombinant rTrxR1, NADPH fluorescence consumption, selenite substrate; Potency, µM (top dose mostly 114 µM), without a hit: at the highest dose activity change, negative = inhibition, hits mostly inhibitors; 390,000 tested, 1% active; AID 588453; note: nearly all actives have a fitted effect of over 65% in size
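Rat TrxR1 (90 nM in the dispensed reagent) was pre-reduced with 400 uM NADPH for 5 min at room temperature, then incubated with compound for 15 min. After 400 uM selenite was added, NADPH fluorescence (Ex 340/Em 450 nm) was followed for 8 min.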
GCN5L2 inh = blocks human GCN5L2 histone acetyltransferase; Q92830; GCN5L2 HAT assay, ThioGlo1 CoA-SH fluorescence; Potency, µM (highest dose often 58.9 µM), without a hit: top-dose activity change, negative = inhibition, hits mostly inhibitors; 390,000 tested, 0.21% active
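Free CoA generated was detected with ThioGlo1 (50uM) fluorescence at Ex340nm/Em540nm, read immediately and after 20 min at room temperature. Enzyme, 20 nM in HEPES pH 7.5 buffer, saw compounds 15 min before adding 75uM H3(1-25) peptide and 70uM acetyl-CoA.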
An asterisk follows results filed as active; i = inactive; ? = inconclusive; . = no result given; ! = a repeat was not active; [ ] = remark or other dose. The list is not random: actives were taken first. Their share in the collection is about 3.8%. Calls come from the whole dose curve; as a rule, active = well fitted curve in the direction sought with a large enough effect; inconclusive = small, poorly fitted or top-dose-only effect, or another doubt; inactive = no such curve, though single readings can be large; an effect the other way counts as inactive or inconclusive. Unless noted, % is set by controls: 0 for no effect and ±100 for the full control effect; potency is the fitted concentration of half-maximal effect.

SMILES	TrxR1 substrate	Sfp inh	GLS inh	VDR inh	TrxR1 inh	GCN5L2 inh
CCCC[C@@]1(C2CCCC2)Cc2cc(OCC(=O)O)c(Cl)c(Cl)c2C1=O	?	.	-1.1%	50.1µM*!	19.3%[57.1 µM]	-20.7%
Cc1ccc(N2CCN(C(=O)c3ccccc3NC(=O)/C=C\C(=O)O)CC2)cc1	1.3%	-9.0%	8.8%	-5.6%	50.1µM*	?
O=C1c2nc3cc(-c4ccco4)[nH]n3c(=O)c2CN1Cc1ccccc1	101.5%[57.1 µM]	20µM*	?	-2.0%	7.4%[57.1 µM]	?
O=C(COC(=O)c1ccc(Cl)nc1)NC(=O)c1ccccc1	-1.9%	-0.7%	9.8%	-0.6%	10.0%	-8.8%
Cc1c(CCC(=O)O)c(=O)oc2cc(O)ccc12	i	21.3%	31.3%	7.6%	69.1%	28.2µM*
CCOC(=O)c1c(NC(=O)CSc2nnc(-c3cccnc3)o2)sc(C(C)=O)c1C	-12.2%	2.1%	?	?	-6.9%	-7.6%
COc1ccc2c(CC(=O)NNC(=O)c3cccs3)coc2c1	1.1%	.	2.4%	-0.3%	-1.4%	-5.6%
CC(C)C1N=C(c2ccc3c(c2)OCO3)CC(c2ccccc2O)N1 (stereo not drawn)	-3.0%	?	11.0%	79.4µM*	-5.1%	-4.2%
CCOC(=O)C(=Cc1ccc(F)cc1)C(=O)OCC	.	-7.3%	.	.	.	-1.1%
COc1ccc(-c2c3c([nH]c(=S)c2C#N)CCC3)cc1	3.2%	22.4µM*	?	?	?	?
O=C(Nc1ccc(C(=O)N2CCCC2)cc1)C1CC1	4.3%	.	2.7%	-16.1%	12.5%	.
S=c1[nH]nc(Nc2cccc(Cl)c2)s1	-3.1%	39.8µM*	-2.0%	-0.6%	-12.8%	22.4µM*
O=C(O)c1ccc(CSc2nnc(-c3ccccc3Br)o2)cc1	5.9%	0.3%	6.3%	-8.7%	17.7%	-1.7%
Cc1ccnc(NC(c2cccnc2)c2ccc3cccnc3c2O)c1 (stereo not drawn)	5.5%	?	0.0%	?	3.55µM*	16.9%
O=C(COC(=O)[C@H](Cc1ccccc1)NS(=O)(=O)c1ccccc1F)NC1CCCCC1	-1.3%	4.0%	0.9%	8.0%	16.0%	-7.9%
O=C(CN(C(=O)c1csnn1)c1cccc2c1CCCC2)NCc1ccc(F)cc1	7.3%[0.0914 µM]	18.5%	-10.7%	-9.6%	17.1%[57.1 µM]	-1.7%
CCOC(=O)C1CCCN(C(=O)c2ccc(-c3ccc([N+](=O)[O-])cc3)o2)C1 (stereo not drawn)	0.0%	.	0.6%	?	10µM*	-7.0%
Nn1c(SCC(=O)N2CCCC2)nnc1-c1cccs1	.	.	-0.7%	.	.	.
COC(=O)/C(C#N)=C/c1ccc(C)o1	-13.0%	23.9%	-21.6%	-18.9%	17.5%[57.1 µM]	-15.0%
O=C(c1ccc(F)cc1)[C@@H]1[C@@H](C(=O)c2ccccc2)[C@@]2(C(=O)Nc3ccccc32)[C@H]2c3ccccc3C=CN12	.	1.6%	.	.	.	0.3%
Cc1ccc(NC(=O)NC2OC(=O)c3ccccc32)cc1 (stereo not drawn)	-0.2%[11.4 µM]	.	-11.5%	7.5%	-11.4%[11.4 µM]	.
CCCNC(=O)Cn1c2ccccc2c2nc(=O)cc(C)n21	9.9%	2.4%	0.2%	?	14.4%[57.1 µM]	-14.9%
O=C(NC(=S)NNC(=O)c1ccccc1[N+](=O)[O-])c1ccccc1	-0.8%	35.5µM*	25.0%	?	-29.6%	?
COc1cc(C(=O)Oc2ccc(Br)cc2C(=S)N2CCOCC2)cc(OC)c1OC	5.9%[57.1 µM]	31.6µM*	5.6%	?	5.0%[57.1 µM]	-14.2%
Cc1cccc(NC(=O)c2nc(S(C)(=O)=O)ncc2Cl)c1	11.2%[57.1 µM]	.	4.3%	?	7.08µM*	0.6%
SMILES	TrxR1 substrate	Sfp inh	GLS inh	VDR inh	TrxR1 inh	GCN5L2 inh
Cc1occc1C(=O)Nc1sc2c(c1C(N)=O)CCCCC2	5.0%	25.1µM*	4.8%	-19.5%	-7.1%	-0.5%
CC(=O)NS(=O)(=O)c1ccc(NC(=O)CCC(=O)Oc2ccc(C)cc2)cc1	7.5%	16.4%	5.4%	7.1%	-5.8%	-7.7%
O=C1/C(=C/c2ccccn2)SC(=S)N1NS(=O)(=O)c1ccccc1	-12.8%	-0.8%	5.5%	-25.1%	-5.6%[57.1 µM]	-7.6%
Cc1cc(/C=C2/C(=N)N3C(=NC2=O)SN=C3S(C)(=O)=O)c(C)n1-c1ccccc1F	-12.8%	-3.8%	11.0%	?	-27.8%	22.4µM*
Cc1cc(/C=C2\SC(N)=NC2=O)c(C)n1-c1ccccc1	-4.7%	50.1µM*	13.9%	-1.5%	-17.5%	-9.9%
Cc1ccc2[nH]c(=O)c(CN(Cc3ccccc3)Cc3nnnn3Cc3ccco3)cc2c1	-2.8%[0.0914 µM]	.	.	-16.8%	-28.4%	.
COC(=O)c1ccc(/C=C/c2ccc3cccc(OC)c3n2)cc1	80.8%	44.7µM*	3.6%	-1.2%	7.5%	?
COCCN=C1Sc2nc3ccc(C)cc3cc2CN1Cc1ccco1	0.8%[57.1 µM]	44.7µM*	-3.6%	-13.1%	2.2%[57.1 µM]	-9.3%
COc1cc(NC(=O)c2cc([N+](=O)[O-])ccc2NC(=O)CNCc2ccccn2)cc(OC)c1	6.5%[57.1 µM]	-14.3%	73.8%	2.9%	21.1%[57.1 µM]	-12.9%
CC1=CC2=NC(=O)/C(=C\c3cc(C)n(-c4ccccc4F)c3C)C(=N)N2O1	11.0%[57.1 µM]	0.3%	2.8%	-6.9%	20.1%[57.1 µM]	-21.5%
S=c1[nH]nc(Nc2ccccc2Cl)s1	7.2%[57.1 µM]	-93.4%	?	-11.2%	?	25.1µM*
COc1cccc(OCCNC(=O)c2cc(OC)c(OC)c(OC)c2)c1	-4.4%	16.8%	9.0%	0.9%	8.0%	-1.0%
O=C(O)c1cc(N/N=C/c2ccc(N3CCOCC3)s2)ccc1Cl	-11.5%	56.2µM*	67.9%	-28.1%	-32.7%	-23.1%
Cc1ccc2oc(-c3cc(NC(=O)Cc4ccccc4)ccc3Cl)nc2c1	37.7%	.	3.5%	-6.1%	?	-2.1%
CCCNC(=O)C(Cc1ccccc1)NC(=O)c1ccccc1 (stereo not drawn)	9.6%	.	-2.0%	0.1%	22.6%	-3.1%
COc1ccc(-c2nc(CS(=O)CC(=O)NC3CCCCC3)c(C)o2)cc1 (stereo not drawn)	3.6%	21.5%	-0.2%	-1.5%	-7.5%	-0.7%
O=C(c1ccc(S(=O)(=O)N2CCC(c3nc4ccccc4[nH]3)CC2)cc1)N1CCOCC1	8.1%	50.1µM*	0.3%	-15.4%	12.8%	-6.4%
Cc1ccccc1-n1ncc2c(SCC(=O)N3c4ccccc4CC3C)ncnc21 (stereo not drawn)	-5.7%	5.0%	23.2%	-9.6%	19.4%	-12.4%
COc1ccc(CNC(=O)CN(C)S(=O)(=O)c2ccc3nc(C)sc3c2)cc1	6.4%	.	-1.2%	0.6%	12.9%	2.3%
CCN(CC)C(=S)SCC(=O)Nc1ccc(F)cc1	-1.7%	7.8%	9.6%	-3.3%	-4.2%	3.55µM*
